Only some compounds are listed: those with a hit (about 7.7% of all), similar ones and a draw of the others.
Shh pathway inh: Hedgehog pathway signaling inhibitors, primary screen, luminescence, Shh-LIGHT2 cells, Gli-luciferase | Shh-LIGHT2 Gli-luciferase reporter, 30 h | inhibition, % (concentration not given with the values) | 2.1% of 22,000 active | AID 2313, 2010;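 active means mean inhibition across valid replicates above about 65%, limit read from the data; inconclusive means mean under the limit, yet half or more replicates past it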;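 further: pathway switched on by Shh-conditioned medium diluted 1 in 25 in low serum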
NOMO-1 viab: NOMO-1 AML cell viability reduction, primary screen, STK33 inhibitor project, CellTiter-Glo luminescence; NOMO-1 AML viability, 72 h; inhibition, % (no concentration beside the values); 7.5% of 37,000 active; AID 2330, 2010; in the data active means inhibition above about 80%; inconclusive means no clear call, values can overlap the other calls
PD-1 reversal: activators reversing PD-1 mediated T-cell inhibition, primary screen, luminescence, primary human CD4 T cells, PD-L1 beads; activation, % (concentration not given with the values); 29,000 tested, under 10 active; CellTiter-Glo 96 h; call rule not given here;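 further: 0% = median vehicle wells and 100% = positive control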
* hit, by the source's call; ? = inconclusive; / = no result shown.

SMILES	Shh pathway inh	NOMO-1 viab	PD-1 reversal
C[C@@H]1CN([C@@H](C)CO)C(=O)Cc2cc(NC(=O)C3CC3)ccc2O[C@@H]1CN(C)Cc1ccc(C(=O)Nc2ccccc2N)cc1	/	82.0*	-0.2
Cc1cc2nc(-c3ccc(C)c(NC(=O)COc4ccc([N+](=O)[O-])cc4)c3)oc2cc1C	/	93.7*	0.5
O=C1/C(=C/c2ccc(-c3nn[nH]n3)cc2)C(c2ccccc2)Oc2ccccc21 (configuration not stated)	73.8*	57.1	-9.4
C[C@@H]1CN([C@H](C)CO)C(=O)Cc2cc(NC(=O)NC3CCCCC3)ccc2O[C@H]1CN(C)Cc1ccc(C(=O)Nc2ccccc2N)cc1	/	16.2	-0.8
O=c1cc(CSc2ccccn2)c2ccc(O)cc2o1	-19.3	19.8	-0.8
C[C@H](CO)N1C[C@H](C)[C@H](CN(C)CC2CCCCC2)Oc2ccc(NS(=O)(=O)c3ccc(Cl)cc3)cc2CC1=O	40.7	97.4*	-5.0
COc1ccc(C(=O)CSc2nnc(-c3ccc([N+](=O)[O-])cc3)o2)cc1	/	-9.2	0.3
C[C@H]1CN([C@@H](C)CO)C(=O)Cc2cc(NC(=O)Nc3ccc(F)cc3)ccc2O[C@H]1CN(C)Cc1ccc(C(F)(F)F)cc1	-22.7	126.0*	0.1
COc1cc(O)c(C(=O)c2c(O)cc(C)cc2O)c(C(=O)O)c1	-8.0	6.7	0.1
C=C(C(=O)O[C@H]1C/C=C(/C)C[C@H](O)[C@H]2[C@H](C)C(=O)O[C@@H]2/C=C\1C)[C@@H]1CCC(=C)[C@@H]2C[C@H](O[C@@H]3O[C@H](CO[C@H]4OC[C@](O)(CO)[C@H]4O)[C@@H](O)[C@H](O)[C@H]3O)C(=C)[C@@H]2C1	-24.5	26.0	1.4
CC(C)N(Cc1nc(-c2ccccc2Cl)no1)C(=O)c1ccccc1-c1ccccc1	/	35.7	/

High-throughput results (PubChem)
